# An excerpt weighted towards active compounds, which were near 3.4% of everything screened.
# Tau ThT inhib = blocks human tau fibril formation measured by thioflavin T; P10636; recombinant tau K18 P301L, heparin-induced fibrillization, ThT fluorescence; Potency, µM (doses to about 57.4 µM), inactives show at the top dose activity, negative = inhibition, hits mostly inhibitors; actives 2.1% (n = 270,000); AID 1460; note: nearly all actives have a fitted effect of over 55% in size
#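 Tau K18 P301L fragment (15 uM unlabeled plus 0.24 uM Alexa 594-labeled) in 100 mM sodium acetate pH 7 with compound, fibrillization induced by 20 uM heparin for 6 hr at 37 C. Thioflavin T (30 uM) added, fluorescence read after 1 hr (ex 450, em 510 nm).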
# Tau fluor cs = counter-screen for tau fibril formation inhibitors; tau K18 P301L (four-repeat tau fragment) Alexa594 fluorescence, heparin fibrillization; Potency, µM (highest dose often 57.7 µM), inactives show at the top dose activity change, negative = decrease; AID 1463; actives 0.93% (n = 280,000); note: nearly all actives have a fitted effect of over 55% in size
#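 Human K18 P301L tau (15 uM unlabeled plus 0.24 uM Alexa 594-labeled, final) in 100 mM sodium acetate pH 7 was mixed with compound and 20 uM heparin and incubated 6 hr at 37 C.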
# Tau FP inhib = blocks human tau fibril formation measured by polarization | P10636 | K18 P301L tau heparin fibrillization, Alexa594 FP, 6 h | Potency, µM (top dose mostly 57.7 µM), without a hit: at the top dose activity, negative = inhibition, hits mostly inhibitors | actives 0.39% (n = 280,000) | AID 1468; note: nearly all actives have a fitted effect of over 55% in size
#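 FP of Alexa 594-tau after heparin (20 uM) induction. Substrate: human K18 P301L, 15 uM unlabeled, 0.24 uM labeled. Buffer 100 mM sodium acetate pH 7. 6 hr, 37 C.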
# RGS12 GoLoco inh = inhibitors of human Gai1-RGS12 GoLoco interaction (red fluorophore). Potency, µM (highest dose often 61.6 µM), for inactives: at the top dose activity, negative = inhibition, hits mostly inhibitors. actives 0.44% (n = 230,000). Gai1:RGS12 GoLoco peptide FP, rhodamine, 10 min. AID 880; active = well fitted inhibition curve with a large enough effect, not every such curve was filed as active; inactive = no such curve, though single readings can be large or run the other way; note: nearly all actives have a fitted effect of over 30% in size
# Target sequence (P63096 whole entry, looked up): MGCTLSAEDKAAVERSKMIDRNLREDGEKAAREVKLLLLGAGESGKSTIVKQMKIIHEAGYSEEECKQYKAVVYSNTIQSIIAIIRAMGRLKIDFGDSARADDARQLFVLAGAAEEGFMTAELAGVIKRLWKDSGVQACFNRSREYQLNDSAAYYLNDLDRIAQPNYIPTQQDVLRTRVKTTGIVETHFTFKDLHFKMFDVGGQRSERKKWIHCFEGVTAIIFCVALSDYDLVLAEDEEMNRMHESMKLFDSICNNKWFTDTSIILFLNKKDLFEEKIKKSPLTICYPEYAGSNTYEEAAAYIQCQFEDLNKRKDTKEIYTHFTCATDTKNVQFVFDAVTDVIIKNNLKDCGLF
# KDM4E inh = blocks human JMJD2E demethylase activity; JMJD2E catalytic domain, FDH-coupled NADH fluorescence (FDH is formaldehyde dehydrogenase); B2RXH2; AID 2147; actives 1.6% (n = 230,000); Potency, µM (top dose mostly 57.1 µM), for the others: at the highest dose activity change, negative = inhibition, hits mostly inhibitors; active = well fitted inhibition curve with a large enough effect, not every such curve was filed as active; inconclusive = small, poorly fitted or top-dose-only effect, or another doubt; inactive = no such curve, though single readings can be large or run the other way;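 note: 0% = wells with enzyme and -100% = buffer wells without enzyme; nearly all actives have a fitted effect of over 50% in size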
# Target sequence (B2RXH2 1-337 limits assumed): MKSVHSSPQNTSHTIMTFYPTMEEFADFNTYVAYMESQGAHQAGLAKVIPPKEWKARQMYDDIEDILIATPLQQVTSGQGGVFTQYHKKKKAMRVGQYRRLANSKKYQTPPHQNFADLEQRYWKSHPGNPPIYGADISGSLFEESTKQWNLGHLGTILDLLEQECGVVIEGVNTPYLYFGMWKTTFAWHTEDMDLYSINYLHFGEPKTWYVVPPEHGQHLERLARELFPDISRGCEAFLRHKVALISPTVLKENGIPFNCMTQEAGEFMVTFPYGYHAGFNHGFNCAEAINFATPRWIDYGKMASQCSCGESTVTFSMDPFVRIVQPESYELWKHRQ
# The depositor's hits bear a star; i = inactive; u = inconclusive; x = not tested or not shown; ! = repeats disagree; [ ] = dose if it differs, or a comment. Unless noted, calls come from the whole dose curve; as a rule, active = well fitted curve in the direction sought with a large enough effect; inconclusive = small, poorly fitted or top-dose-only effect, or another doubt; inactive = no such curve, though single readings can be large; an effect the other way counts as inactive or inconclusive. Unless noted, % is set by controls: 0 for no effect and ±100 for the full control effect; potency is the fitted concentration of half-maximal effect.
SMILES,Tau ThT inhib,Tau fluor cs,Tau FP inhib,RGS12 GoLoco inh,KDM4E inh
Cc1ccc(C(=O)/C=C/c2cn(CN3CCN(C)CC3)c3ccccc23)cc1,u,14µM*[quencher],-9%,1%,u
Cc1cccc(C)c1NC(=O)CSc1nnc(-c2ccco2)c(-c2ccco2)n1,25µM*,u,u,3%,u
CCCS(=O)(=O)NCCc1sc2nc(-c3ccc(Cl)cc3)nn2c1C,10%,-5%,u,x,x
O=C(CSc1ncn[nH]1)c1ccc2c(c1)OCCO2,3%,15%,9%,2%,u
CCS(=O)(=O)N1CCc2cc(C(=O)Nc3ccc(OC)c(Cl)c3)ccc21,-10%,-9%,12%,x,x
Cc1cccc(CSc2nc(N)c(C#N)c(-c3cccs3)c2C#N)c1,-3%,u,u,3%,u
COc1cc(-c2noc(CCC(=O)Nc3cc(C)ccc3C)n2)cc(OC)c1OC,-18%,-21%,2%,x,x
Cc1ccc(C)c(NC(=O)N2CCN(C(=O)c3nsc4ccccc34)CC2)c1,6%,2%,-1%,x,x
Oc1ccc(/C=N/Nc2cc(N3CCCC3)nc(N3CCCC3)n2)cc1,u,18µM*[quencher],3%,-7%,u
Fc1ccc(/C=N/NC2=Nc3cccc4cccc2c34)cc1,2.2µM*,u,6%,59%,10%
Cc1onc(-c2ccccc2Cl)c1C(=O)Nc1sc2c(c1C#N)CCC2,28µM*,u,u,27%,4%
Cc1ccc(/C=C/C(=O)c2ccc(N3CCOCC3)cc2)s1,7.1µM*,u,-1%,41%,-10%
O=[N+]([O-])c1ccc(-n2nnnc2-c2ccccc2)cc1,-5%,-4%,10%,8%,8%
Cc1ccccc1Oc1cc(-n2ncc(Cl)c(Cl)c2=O)ncn1,10µM*,-12%,u,-3%,2%
COC(=O)CCC(=O)OC1(C)C(=O)C=C2C=C(C3CC3)N(C3CCCCC3)C=C2C1=O (stereo not drawn),u,-11%[11.6 µM],u,3%[14.2 µM],16µM*!
CCCC(=O)N1CCN(c2nc3ccc(F)cc3s2)CC1,u,7%,1%,x,x
Cc1cc(NC(=S)NC(=O)/C=C/c2ccc(S(=O)(=O)N3CCOCC3)cc2)ccc1Br,u,-16%,u,-4%,6%
CC(=O)c1ccc(NC(=O)Nc2cccc(Cl)c2)cc1,u,14µM*[quencher],20µM*,11%,0%
CC(=O)c1c(N=CN(C)C)nc(C)nc1-c1ccccc1,2%,1%,-4%,1%,1%
Cc1ccc(NC(=O)CC2Nc3cc(C)c(C)cc3NC2=O)c(C)c1 (stereo not drawn),-17%,-24%,u,x,x
CC(=O)Nc1sc(NC(=O)c2ccc([N+](=O)[O-])cc2)nc1-c1cccs1,7.9µM*,u,2%,-3%,-5%
Cc1ccccc1CN1C(=O)C(O)(CC(=O)c2ccccc2)c2cc(Cl)ccc21 (stereo not drawn),-10%,-22%,-3%,x,x
CCN(Cc1ccccc1)S(=O)(=O)c1ccc2[nH]c3c(c2c1)CCCCC3,0%,7.9µM*[quencher],2%,x,x
COc1cc(NC(=O)Nc2cccc([N+](=O)[O-])c2)cc(OC)c1,u,14µM*[quencher],u,18%,5%
COc1nc(-c2ccccc2)ccc1-c1noc(-c2ccco2)n1,u,-25%,u,3.5µM*,u
SMILES,Tau ThT inhib,Tau fluor cs,Tau FP inhib,RGS12 GoLoco inh,KDM4E inh
COc1ccc(C(=O)/C(C#N)=N/Nc2ccccc2[N+](=O)[O-])cc1,u,-19%,4%,-8%,-2%
Cc1ccc(-n2ncc3c(N(C)Cc4ccccc4)ncnc32)cc1,-3%,-19%,-2%,x,x
COc1ccccc1/C=C/C=C1N=C(/C=C/c2ccc(Cl)cc2)OC/1=O,13µM*,-10%,-4%,24%,u
Cc1ccc(C(=O)OCc2cc(=O)n3nc(-c4cccs4)sc3n2)cc1,u,11%,5%,x,x
CCCCn1cc(S(=O)(=O)c2ccc(Cl)cc2)c(=O)c2cc(F)c(N3CCCC(C)C3)cc21 (stereo not drawn),-3%,9%,8%,x,x
CC(=O)c1ccc2c(c1)Nc1ccccc1S2,u,u,u,9%,1%
C[N+]1(Cc2ccccc2)CCC(C(=O)OCC2CCCC2)CC1 (stereo not drawn),5%,5%,-2%,5%,x
CN(C)c1ccc(-c2nc(Nc3ccncc3)c3ccccc3n2)cc1,7.1µM*,7.1µM*[quencher],u,2%,u
Cc1ccc(Nc2c(-c3ccccc3O)nc3cnccn23)cc1,-17%,18µM*[quencher],10%,3%,-24%
Cc1cc(Nc2cccc(Cl)c2)nc2ccc(NC(=O)c3cncc(Br)c3)cc12,u,6.3µM*[quencher],-11%,x,x
Cc1ccccc1Nc1nc(-c2sc(NC(=O)c3ccc([N+](=O)[O-])cc3)nc2C)cs1,4µM*,10µM*[quencher],2%,10%,4%
CCOC(=O)C1=C(C)N=C2c3ccccc3C(=O)C2C1c1ccc(C)cc1 (stereo not drawn),u,-27%,10%,59%,32µM*
C=CCOc1ccc(/C=C2\SC(=S)N(C(C(=O)O)c3ccccc3)C2=O)cc1 (stereo not drawn),22µM*,-4%,-6%,-3%,12%
Oc1ccc(NCc2ccccc2OCc2ccccc2F)cc1,16µM*,7.9µM*[quencher],22µM*!,-14%,5µM*
Cc1[nH]c2ccccc2c1SCc1n[nH]c(=S)n1C,x,-19%,-5%,2%,-2%
Cc1ccc(NS(=O)(=O)c2cc(NC(=O)c3ccc4c(c3)NC(=O)CS4)ccc2Cl)c(C)c1,-13%,u,25µM*,-17%,u
CC(C)(C)c1nnc(N/N=C/c2cc(Br)ccc2O)n(N)c1=O,-18%,u,12%,8%,22µM*
COc1ccccc1CNC(=O)CC1N=C2c3ccccc3N=C(SCC(=O)Nc3ccc(F)cc3)N2C1=O (stereo not drawn),4%,0%,2%,x,x
N#Cc1c(N2CCCCC2)nc(N)c2c(N)nc3c(c12)CC(c1ccccc1)O3 (stereo not drawn),u,11µM*[quencher],15%,5%,u
CCCOc1ccc(C2C(=O)N(C3CCCCCC3)CC(=O)N2Cc2ccccc2OC)cc1OC (stereo not drawn),-12%,-4%,-6%,x,x
CCOC(=O)c1c(C)[nH]c(N=Nc2cccc(C)c2)c1C,10µM*,u,7%,-28%,1%
CCN(CC)c1ccc(/C=C/C(=O)C2C(=O)C=C(C)OC2=O)cc1 (stereo not drawn),3.2µM*,6.3µM*[fluorescent],u,i,u
CCN1CCN(c2csc3ccc(F)cc3c2=O)CC1,u,-5%,4%,x,x
COc1ccc(CNc2oc(-c3ccc(COc4ccccc4C)o3)nc2C#N)cc1,4%,u,16%,x,x
CC(/C=N/Nc1nnc2c(n1)[nH]c1ccccc12)=C\c1ccco1,6.3µM*,u,-12%,-13%,1%
Cc1ccc(C)c(NC(=O)Cn2c(=O)n(Cc3ccco3)c(=O)c3oc4ccccc4c32)c1,-10%,-11%,7%,x,x
COc1ccc(/C=C/C(=O)Nc2ccncc2)cc1OC,1%,-2%[2.34 µM],-4%[2.34 µM],12%,-1%

# Bioassay records (PubChem BioAssay)
